Compound activity from PubChem.
A selection: hits, their analogues and other compounds. The true share with any hit is near 3.4%.
GPR151 activ – activators of human GPR151; Q8TDV0; 1% of 650,000 active; activation, % at 11.2 µM; PathHunter beta-arrestin GPR151 cells, luminescence; AID 1508602; in the data active = activation above about 4.9%;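 also: 0% = median of compound wells and 100% = cells with positive control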
MITF primary – inhibitors of human MITF; inhibition, % at 2.6 µM; AlphaScreen MITF homodimerization, bead proximity signal; 0.91% of 650,000 active; in the data active = inhibition above about 50%;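 also: 0% = vehicle wells with protein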
TEAD-YAP inh – TEAD-YAP interaction inhibition | 1.4% of 640,000 active | inhibition, % at 9.12 µM | HEK-TIYL cells, TEAD-Gal4/YAP UAS-luciferase luminescence; in the data active = inhibition above about 32%;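 also: 0% = median of test compound wells and 100% = reference inhibitor wells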
FBW7 act – activators of human E3 ligase FBW7. Q969H0. AlphaScreen FBW7–phospho-cyclin E peptide binding, activator screen. normalized activity (activation), % at 26.1 µM. 0.13% of 650,000 active; in the data active = normalized activity above about 1.9%;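 also: purified mutant Fbw7 with reduced substrate affinity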
Target sequence (Q969H0 whole entry, looked up): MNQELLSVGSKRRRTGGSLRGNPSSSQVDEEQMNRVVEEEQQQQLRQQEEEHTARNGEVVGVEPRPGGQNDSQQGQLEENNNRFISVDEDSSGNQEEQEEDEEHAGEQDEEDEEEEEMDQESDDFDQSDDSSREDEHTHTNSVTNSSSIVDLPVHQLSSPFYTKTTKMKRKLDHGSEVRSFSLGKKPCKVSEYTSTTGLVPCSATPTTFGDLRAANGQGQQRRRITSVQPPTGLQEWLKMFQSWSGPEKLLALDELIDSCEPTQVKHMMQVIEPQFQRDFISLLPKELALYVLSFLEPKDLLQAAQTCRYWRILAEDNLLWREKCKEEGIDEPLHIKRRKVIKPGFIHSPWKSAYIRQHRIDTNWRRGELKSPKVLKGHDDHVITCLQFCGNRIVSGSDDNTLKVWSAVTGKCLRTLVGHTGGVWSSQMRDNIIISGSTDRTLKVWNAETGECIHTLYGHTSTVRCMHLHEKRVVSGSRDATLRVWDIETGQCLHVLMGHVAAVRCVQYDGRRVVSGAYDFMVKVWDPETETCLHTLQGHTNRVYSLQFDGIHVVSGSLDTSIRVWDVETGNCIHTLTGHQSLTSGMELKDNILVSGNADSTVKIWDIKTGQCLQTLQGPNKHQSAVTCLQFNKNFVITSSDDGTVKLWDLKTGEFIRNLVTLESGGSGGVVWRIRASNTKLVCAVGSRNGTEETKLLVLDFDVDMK
MITF confirm – confirmation of human MITF inhibitors; shares compounds with MITF primary; AlphaScreen MITF homodimerization, biotin/His-MITF beads; inhibition, % at 2.6 µM; 16% of 4,700 active;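 active = inhibition above a cutoff derived from the DMSO control wells, cut at about 28% in these data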;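 also: 0% = MITF dimer wells with DMSO only; inhibitors lower the bead chemiluminescence by keeping MITF from dimerizing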
AS interf ctr – AlphaScreen optical interference, counter-screen. 7.6% of 4,700 active. LysRS AlphaScreen counterscreen, signal interference, triplicate. shares compounds with MITF primary. AID 1259376. inhibition, % at 2.6 µM;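 active = inhibition above a cutoff derived from the DMSO control wells, cut at about 30% in these data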
The depositor's hits bear a star; · = no result given.

SMILES	GPR151 activ	MITF primary	TEAD-YAP inh	FBW7 act	MITF confirm	AS interf ctr
O=C(Nc1ccc(O)cc1C(=O)O)c1ccc2c(c1)C(=O)N(c1ccccc1-c1ccccc1)C2=O	0	13	3	0	·	·
Cc1cccc(NC(=O)/C=C2\SC(=O)NC2=O)c1	1	9	20	0	·	·
Cc1ccc(NC(=O)CC2NCCNC2=O)cc1C (stereo not given)	0	72*	-14	1	7	21
O=C(c1ccc(-c2ccccc2)cc1)N1CCN(Cc2ccncc2)CC1	2	7	-34	0	·	·
COc1cccc(C(=O)NCCCc2ccccc2)c1OC	0	20	-28	0	·	·
O=C(/C=C/c1ccccc1)N1CCN(c2ccc(-c3ccncc3)nn2)CC1	-1	6	6	0	·	·
CCc1nc(C)ccc1OCc1nc2ccncc2[nH]1	0	58*	6	0	20	25
Fc1ccc(N2CCN(Cc3ccccn3)CC2)cc1	1	63*	0	0	14	42*
Cc1nc(S(=O)(=O)c2ccccc2)c(SCc2ccc([N+](=O)[O-])cc2)o1	-1	62*	9	0	-1	33*
Cc1cc(C)c(OCC(=O)N/N=C/c2ccccc2O)c(C)c1	1	0	-4	0	·	·
COc1ccc(CN2CCN(C3CCCC3)CC2)c(OC)c1OC	1	52*	-3	0	1	9
COc1ccc(C)cc1NC(=O)C(=O)NNC(=O)/C=C/c1ccccc1	-2	-16	0	0	·	·
CCN(CC(=O)Nc1ccccc1OC)CC(=O)Nc1ccccc1-c1ccccc1	0	82*	44*	-1	20	29
CCOC(=O)c1[nH]c(C)c(C(=O)N2CCCCCC2)c1C	1	20	-8	1	·	·
COc1cccc(C2C(C#N)=C(N)Oc3cc(N)ccc32)c1 (stereo not given)	-1	10	6	0	·	·
CCC(CC)C(=O)N1CCCC(COc2cccc(CN(C)C3CCN(C)CC3)c2)C1 (stereo not given)	-1	0	-9	0	·	·
CCOC(=O)C1CCCN(Cc2ccc(Br)cc2)C1 (stereo not given)	-1	57*	-12	0	1	14
COc1ccc(CN2CCN(S(C)(=O)=O)CC2)cc1Br	0	70*	10	0	5	16
O=C(CC1C(=O)NCCN1C/C=C/c1ccccc1)NCCCc1cccnc1 (stereo not given)	0	64*	1	0	4	3
CS(=O)(=O)N1CCN(Cc2ccncc2)CC1	1	79*	5	0	-6	15
c1csc(C2=NNC(c3ccncc3)=Nc3ccccc32)c1	1	71*	9	0	10	16
Cc1ccc(CN2CCN(S(=O)(=O)c3ccccc3)CC2)cc1	3	71*	-3	1	-5	5
Cc1nc(N2CCN(Cc3ccc4c(c3)OCO4)CC2)c2c(C)c(C)sc2n1	3	74*	15	0	7	7
COc1ccc(-c2csc(NC(=O)c3cc(Cl)ccc3[N+](=O)[O-])n2)cc1OC	-1	15	-1	0	·	·
O=C(Cn1cc2c(n1)CCCC2)N1CCCCC1	0	4	-8	0	·	·
SMILES	GPR151 activ	MITF primary	TEAD-YAP inh	FBW7 act	MITF confirm	AS interf ctr
CC(=O)NC1(c2ccccc2)CCN(C(=O)N2CCOCC2)CC1	0	82*	7	1	11	16
COc1ccc(/C=C2\SC(=S)N(CCC(=O)N3CCOCC3)C2=O)cc1	2	8	3	0	·	·
CCN(CCN(C)C)Cc1ccc(F)cc1F	0	60*	1	0	-6	-2
CN(CCc1ccccn1)Cc1ccc(Cl)cc1	0	83*	4	1	-2	0
CCCCOC(=O)c1sc2nc3c(cc2c1N)C(=O)CCC3	-1	8	-5	0	·	·
COc1ccc(NC(=O)CN2CCCC(c3nc4ccccc4[nH]3)C2)cc1 (stereo not given)	2	19	9	0	·	·
CC(C)c1ccc(C(NC(=O)C2CCCCC2)c2ccc3cccnc3c2O)cc1 (stereo not given)	2	5	19	1	·	·
CCSc1nnc(NC(=O)/C=C/c2c(F)cccc2Cl)s1	1	-1	1	0	·	·
COc1ccc(CN2CCN(Cc3ccco3)CC2)cc1	-1	71*	-21	0	9	9
COc1ccc(CN2CCC(C(=O)NCc3ccc(C)cc3)CC2)cc1	2	77*	-1	0	-7	-5
Cc1c(NC(=O)CCN2C(=O)C3C4CCC(C4)C3C2=O)ccc(Br)c1Cl (stereo not given)	-1	68*	-19	0	10	-3
CN1CCN(CC(=O)NCc2ccc(F)cc2)CC1	1	21	-5	0	·	·
O=S(=O)(C1CC1)N1CCN(c2ccc(-c3ccccn3)nn2)CC1	-9	122*	59*	-2	108*	100*
Cc1[nH]c2ccc(-c3nnc(SCC(=O)Nc4cccc([N+](=O)[O-])c4)n3Cc3ccccc3)cc2c1C	0	-6	1	0	·	·
Cc1ccc(C(=O)N2CCN3C(=O)[C@H](C)N(C)C(=O)[C@H]3C2)cc1	2	5	-5	0	·	·
CCc1cccc(OC2=C(Cl)C(=O)N(c3ccc(OC)cc3)C2=O)c1	0	12	14	1	·	·
C=CCn1c(=O)c(C(=O)Nc2ccc([N+](=O)[O-])cc2O)c(O)c2ccccc21	3	-10	-7	0	·	·
Cc1ccc(OCCOCCN2CCOCC2)c(C)c1	2	-1	-15	0	·	·
O=C(Nc1c2c(nn1-c1cccc(Cl)c1)CSC2)c1ccc(Br)o1	1	53*	8	0	2	-2
COC(=O)C1=CN(CCc2ccccc2)C=C(C(=O)OC)C1c1ccc2c(c1)OCO2	0	2	-3	3.2*	·	·
O=C(NCCN1CCOCC1)c1cc(Nc2ccc(N3CCOCC3)cc2)nc2ccccc12	-1	12	9	0	·	·
OCCOCCN1CCN(Cc2cc(Br)cs2)CC1	0	71*	4	0	4	15
O=C(N/N=C/c1cc(O)ccc1Br)c1cccnc1	1	59*	66*	-1	88*	100*
CN1CCN(c2c(F)cc3c(=O)c(C(=O)O)cn4c3c2OCN4C)CC1	2	1	3	0	·	·
CSCCC(NCCC(O)c1ccccc1)C(=O)O (stereo not given)	0	2	8	0	·	·
NS(=O)(=O)c1ccc(N/N=C/c2ccccc2Br)c([N+](=O)[O-])c1	2	9	11	0	·	·
Cc1ccc(-c2nc3ccccc3c(=O)[nH]2)cc1	-4	-1	20	0	·	·
CCOC(=O)c1cnc2ccc(OCC)cc2c1NC1CCCCCC1	2	-21	3	1	·	·
